This excerpt belongs to a sample that is enriched for hits.
Tgondii IFNg – inhibitors of Toxoplasma gondii growth with IFN-gamma | Toxoplasma gondii growth in IFN-gamma-treated host cells; stronger effect = lower value | AID 1259416 | activity change, negative = inhibition, % (no concentration beside the values) | hit rate 3.8% among 69,000; in the data active means activity change below about -70%, passing the limit was not always enough;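 further: host cells are HeLa cells infected with Toxoplasma gondii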
An asterisk follows results filed as active.

SMILES | Tgondii IFNg
CCN(CCc1nc2ccc(C)cc2[nH]1)C(=O)COC | -34
O=C1CSC(c2cccs2)N1c1ccc(F)cc1F (centres undefined) | 40
CCC(=O)O[C@@]1(C(=O)CCl)[C@@H](C)C[C@H]2[C@@H]3C[C@H](F)C4=CC(=O)C=C[C@]4(C)[C@]3(F)[C@H](O)C[C@@]21C | 3
Cc1cnc(CNC(=O)[C@H]2CO[C@@H]3CCN(C)C[C@@H]3C2)cn1 | -6
NC(=O)c1cnc2n1CCN(C(=O)Cn1c(C3CC3)nc3ccccc31)C2 | -2
COc1ccc2c(c1)NC1(CCN(C(=O)Nc3cc(F)ccc3F)CC1)c1cccn1-2 | 190
Cc1c(C)c(C)c(S(=O)(=O)Nc2cc(-c3ccccc3)nn2CCC#N)c(C)c1C | -88*
O=C(c1ccccc1F)N1CCc2c([nH]c3ccccc23)C1c1ccccc1 (centres undefined) | 39
NC(=O)C1CCN(CCC(=O)O)CC1 | 3
O=c1[nH]cnc2c1ncn2[C@@H]1O[C@H](CO)[C@@H](O)[C@H]1O | 9
Cc1cc(C)c2c(c1)CC(C)(C)c1[nH]c(-c3ccc(Cl)cc3Cl)nc1-2 | -71*
Cc1oc(-c2cccc(Cl)c2)nc1CN1CCCC(C(=O)NC2CCCCCC2)C1 (centres undefined) | -56
CCCc1ccc(C(=O)N(C)Cc2cc(C)[nH]n2)o1 | 11
COc1ccc(CNc2ccc(Br)cc2)c(OC)c1OC | 34
CCC(Nc1cccc(OC)c1)C(=O)NCc1cc(=O)[nH]cn1 (centres undefined) | 8
CCN(C(=O)COc1nc(C)nc2ccccc12)c1ccccc1 | 8
CCCCSc1nnc(C)n1Cc1ccccc1 | -2
CCc1cn[nH]c1C1CCN(C(=O)c2cc3ncc(CCO)cn3n2)CC1 | -51
COc1ccc(OC)c(NC(=O)N2CCC3(CC2)Nc2cc(C)ccc2-n2cccc23)c1 | 225
Cc1cc(C(=O)N2CCC(COc3ccccn3)CC2)c2cccc(Cl)c2n1 | 29
Cl/C(=C\n1cncn1)c1ccc(Cl)cc1Cl | -59
Cn1nccc1-c1cc(C(=O)Nc2nc(-c3ccccn3)cs2)c2ccccc2n1 | -101*
CCc1ccc(S(=O)(=O)N2CCC3(CC(C(=O)N(C)C(C)C)=NO3)C2)cc1 (centres undefined) | -27
COc1ccccc1-c1nc(Cc2noc(-c3ccccc3)n2)c(C)o1 | 116
COc1cccc(OC)c1C(=O)NCCc1sc(-c2cccc(F)c2)nc1C | 69
SMILES | Tgondii IFNg
O=C(NCc1csc(N2CCOCC2)n1)c1cccc2ccnn12 | 33
O=C(CN1CCCC(c2ccc(-c3ccccn3)cn2)C1)Nc1ccc(F)cc1 (centres undefined) | 31
c1coc(CN2C[C@@H](OCCCn3cccn3)[C@@H]3OCCC[C@@H]32)c1 | -30
COc1ccc2c(c1)NC1(CCN(C(=O)Nc3ccc(Br)c(C)c3)CC1)c1cccn1-2 | 66
Cc1nc(CC(=O)N2CCCCC2c2[nH]ncc2C)cs1 (centres undefined) | -34
CN(C)c1cc(Nc2ccccc2)c2c(=O)n(C)c(=O)n(C)c2n1 | -84*
NC(=O)c1csc(-c2cc(NC3CCCC3)nc3[nH]ccc23)n1 | -76*
CCn1c(-c2cc(NC(=O)c3cncc(Br)c3)n[nH]2)cc2ccc(OC)cc21 | -85*
CCOc1cc(C(=O)Nc2ccc(Cl)c(-c3nc4ccccc4[nH]3)c2)cc(OCC)c1OCC | -76*
CCOc1ccc(C(=O)NCCc2sc(-c3cccc(C)c3)nc2C)cc1 | 117
CC1CCN(C(=O)c2nc(-c3ccc(Cl)cc3)n3c2CCCCC3)CC1 | 22
Nc1nnc(SCc2ccccn2)s1 | 5
O=C(NCc1ccccc1)c1c(O)c2cccnc2[nH]c1=O | 8
COCCC(=O)c1cc(-c2ccn(-c3ccccc3)n2)n2ccccc12 | 89
CCN1C(=O)CCc2cc(NC(=O)c3ccc4c(c3)OCO4)ccc21 | -87*
Cc1ccc(-c2coc(-c3ccc(NC(=O)Nc4ccccc4)cc3)n2)cc1 | 16
O=C(Nc1ccccc1-c1ccccc1)c1ccc2c(c1)[nH]c(=O)n2C1CCCC1 | -92*
C(=C\c1ccccc1)/CN1CCN(C(c2ccccc2)c2ccccc2)CC1 | 14
Cc1nc(OCC(=O)Nc2ccc(Cl)c(C(F)(F)F)c2)c2ccccc2n1 | -69
C=CCN1C(=O)C2(NCCc3c2[nH]c2ccccc32)c2ccccc21 (centres undefined) | 231
NC(=O)C1(N2CCCCC2)CCN(c2ncc(NC(=O)c3cccc(Cl)c3)cc2C(=O)O)CC1 | 2
CC(C)c1ccc(CN2CCC(CNC(=O)C3(N)CCC3)C2)cc1 (centres undefined) | -8
COc1cc(Nc2nc(-c3nnc(-c4ccccc4)o3)nc3ccccc23)cc(OC)c1OC | -125*
COc1ncc(-c2ccc3nccc(-c4ccnnc4)c3c2)cc1NS(=O)(=O)c1ccc(F)cc1F | -78*
CCN1c2cc(C)ccc2-n2cccc2C12CCN(S(=O)(=O)c1cc(Cl)ccc1OC)CC2 | -106*
CN(C)CC1(O)CCCN(C(=O)c2cnc3ccccn3c2=O)C1 (centres undefined) | 5
CCOc1cccc(C2c3[nH]c4ccccc4c3CCN2C(=O)c2ccncc2)c1 (centres undefined) | -84*
Cc1nc2c(c(=O)[nH]1)CN(C(=O)c1cc(-c3ccc(C)o3)[nH]n1)CC2 | -34
CC1CN(CC(=O)NCC(C)n2cncn2)CC(C)O1 (centres undefined) | 2
